ClpP mod – qHTS Assay for Activators of ClpP. purified B. subtilis ClpP, FRET peptide cleavage, 20 min. Potency, µM (top dose mostly 57.5 µM). 340,000 tested, 1.9% active. AID 651965, 2013; active = well fitted falling curve with a large enough effect; inconclusive = small, poorly fitted or top-dose-only effect; inactive = no such curve, though single readings can be large or run the other way; also: the source files actives as falling curves though it sought activators and does not explain the sign; nearly all actives have a fitted effect of over 65% in size
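Purified B. subtilis ClpP, 10 microg/mL final in Tris/HCl pH8 with KCl, BSA, glycerol and Tween-20, cleaved an Abz/nitrotyrosine-quenched decapeptide. Fluorescence (ex 320, em 430) was read at 0 and 20 min at room temperature. Delta was normalized to 5.8 microM ADEP and DMSO/no-enzyme controls.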
Epigenetic derep – Quantitative High-Throughput Screen for Regulators of Epigenetic Control; murine LDR cells, GFP reporter derepression, 30 h; Potency, µM (titrated, usually from 53.9 µM), hits mostly activators; 280,000 tested, 0.2% active; AID 1865, 2009; also: nearly all actives have a fitted effect of over 60% in size
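In this reporter-derepression format, murine cells bearing a silenced integrated CMV-GFP locus incubate with test compound (30 h, 37 C), then are washed and imaged; fluorescent objects of 20–120 um count as induced cells.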
VP16 counter – VP16 counterscreen qHTS for inhibitors of ROR gamma transcriptional activity; Drosophila S2 Gal4-VP16 UAS-luciferase, luminescence, 20 h; Potency, µM (titrated, usually from 53.6 µM), usual class: inhibitors; 310,000 tested, 3.5% active; AID 2546, 2010;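 also: Gal4-VP16 expression switched on by copper sulfate through the metallothionein promoter; nearly all actives have a fitted effect of over 50% in size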
Sfp PPTase inh – qHTS Assay for Inhibitors of Bacillus subtilis Sfp phosphopantetheinyl transferase (PPTase); 4'-phosphopantetheinyl transferase ffp (Bacillus subtilis), Q9F4F7; Biochemical Sfp PPTase activity, qHTS; Potency, µM, usual class: inhibitors; 310,000 tested, 3.5% active; AID 1490, 2009;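 also: the enzyme is Sfp with the accession as filed and its product quenches rhodamine fluorescence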
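Compounds were incubated with enzyme (final 15 nM) for 15 min at room temperature before substrate addition started the reaction. Fluorescence at 525 nm excitation, 598 nm emission was recorded immediately and after 30 minutes.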
PINK1 modulator – A Quantitative High throughput Screen to Identify Chemical Modulators of PINK1 Expression. PINK1 immunofluorescence, high-content cytometry, 24 h. Potency, µM (titrated, usually from 76.6 µM), usual class: activators. 410,000 tested, 0.2% active; active = well fitted activation curve with a large enough effect; inconclusive = small, poorly fitted or top-dose-only effect; cell line not stated here; also: nearly all actives have a fitted effect of over 65% in size
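Decision-based qHTS: stable cells, 24 h exposure to five compound concentrations, CCCP as control. Fixed cells stained for PINK1 plus nuclear, mitochondrial and cell markers, cytometer read.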
RORg inh – qHTS for inhibitors of ROR gamma transcriptional activity; AID 2551, 2010; Nuclear receptor ROR-gamma (Mus musculus), P51450; Potency, µM (doses to about 53.6 µM), usual class: inhibitors; 310,000 tested, 5.4% active; Drosophila S2 Gal4-RORgamma UAS-luciferase reporter, 20 h; also: nearly all actives have a fitted effect of over 60% in size
Target sequence (P51450 whole entry, looked up, the tested form may be a part): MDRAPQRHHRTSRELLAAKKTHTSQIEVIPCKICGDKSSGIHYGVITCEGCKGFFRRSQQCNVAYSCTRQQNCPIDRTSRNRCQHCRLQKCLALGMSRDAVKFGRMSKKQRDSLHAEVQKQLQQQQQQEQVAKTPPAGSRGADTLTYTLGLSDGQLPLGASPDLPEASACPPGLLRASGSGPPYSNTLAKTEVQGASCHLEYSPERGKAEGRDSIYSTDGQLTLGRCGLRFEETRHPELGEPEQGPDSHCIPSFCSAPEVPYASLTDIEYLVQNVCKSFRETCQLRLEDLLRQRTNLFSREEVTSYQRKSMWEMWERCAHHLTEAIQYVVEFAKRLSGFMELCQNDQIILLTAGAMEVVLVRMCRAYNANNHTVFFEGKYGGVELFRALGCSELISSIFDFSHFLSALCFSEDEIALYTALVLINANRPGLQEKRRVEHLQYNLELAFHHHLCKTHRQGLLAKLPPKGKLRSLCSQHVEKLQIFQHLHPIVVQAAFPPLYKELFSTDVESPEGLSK
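Compounds are pin-transferred onto Drosophila Schneider cells expressing a copper-inducible Gal4–ROR gamma transactivation domain fusion. After 1 hr, copper sulfate is added to 700 uM final; luciferase is read 20 hr later.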
Hits are given with their value; - = inactive; ? = inconclusive; . = no result given. The list is not random: actives were taken first. Their share in the collection is about 8.1%. Unless noted, calls follow the shape of the dose curve; as a rule, active = well fitted curve in the direction sought with a large enough effect; inconclusive = small, poorly fitted or top-dose-only effect, or another doubt; inactive = no such curve, though single readings can be large; an effect the other way counts as inactive or inconclusive.

SMILES	ClpP mod	Epigenetic derep	VP16 counter	Sfp PPTase inh	PINK1 modulator	RORg inh
O=C(O)c1ccc(/C=N/NC(=O)C(O)(c2ccccc2)c2ccccc2)cc1	.	.	.	-	-	.
C=CCn1cc(C(=O)OC)c(=O)c2cc(S(=O)(=O)N3CCC(C)CC3)ccc21	-	-	-	-	-	11µM
CN(C1=C(NC(=O)c2ccccc2)C(=O)c2ccccc2C1=O)C1CCS(=O)(=O)C1 (stereo unspecified)	-	-	7.1µM	20µM	-	14µM
N#C/C(=C/c1cn(Cc2ccc(F)cc2)c2ccccc12)C(=O)Nc1cccc(Cl)c1	-	-	.	.	-	.
COc1ccc(S(=O)(=O)n2nc(-c3cc(OC)c(OC)c(OC)c3)cc2N)cc1OC	-	-	-	-	-	?
COCCNC(=S)Nc1ccccn1	-	-	?	-	-	18µM
CCNc1nc2c(c(=O)[nH]c(=O)n2C)n1CCCc1ccccc1	-	.	-	-	-	-
COCCNc1c2c(nc3c(-c4ccccc4)c(C)nn13)CCC2	.	-	-	-	-	-
O=C(NNC(=S)Nc1ccc(Br)cc1)c1ccc(N2CCOCC2)c([N+](=O)[O-])c1	-	-	12.6µM	-	-	12.6µM
Cc1c(Cl)cccc1NC(=S)N=Nc1c(O)n(CN2CCOCC2)c2ccccc12	.	?	5µM	-	-	1.8µM
Cc1cccc(C(=O)N2CCOc3ccc(CN(C)Cc4cc(C5CC5)n[nH]4)cc3C2)n1	.	.	.	.	-	.
Cc1ccc(C(=O)Nn2c(N)c(S(=O)(=O)c3ccc(C)cc3)c3nc4ccccc4nc32)cc1	28µM	-	?	-	-	-
CCOc1ccc(-c2[nH]ncc2Oc2ccccc2OC)c(O)c1	-	-	?	-	-	16µM
NC(=S)N=Nc1c(O)[nH]c2cc(F)c(F)cc12	-	-	5µM	45µM	-	3.2µM
CC(=O)Nc1ccc(C(=O)Nc2ccc(S(=O)(=O)N3CCCCC3)cc2)cc1	.	.	-	-	-	-
O=c1[nH]cc(I)cc1I	-	-	-	22µM	-	-
CC(C)(C)C(=O)N(Cc1nc2ccccc2c(=O)[nH]1)Cc1cccs1	-	-	-	-	-	?
CCCCCCC(=O)N(O)C1CC(=O)N(c2ccc(F)cc2)C1=O (stereo unspecified)	-	-	?	20µM	-	?
CCN(CC)/[N+]([O-])=N/OCOC(=O)C(C)c1ccc(CC(C)C)cc1 (stereo unspecified)	.	.	.	.	-	.
CCc1nc2ccc(C(=O)N3CCN(CC)CC3)cc2nc1CC	-	.	-	-	-	-
CCNC(=S)Nc1ccc(Cl)c([N+](=O)[O-])c1	.	-	-	-	-	-
COc1cccc(C(=O)NC2CCN(CC(=O)Nc3c(C)cc(C)cc3C)CC2)c1	.	-	12.6µM	-	.	?
Fc1ccc(Cn2cccc2C2=NC(c3ccccc3)CO2)cc1 (stereo unspecified)	20µM	-	-	-	-	-
COc1ccccc1N1CCN(S(=O)(=O)CCNC(=O)Cc2ccc(Cl)cc2)CC1	-	-	.	.	-	.
COc1ccc2[nH]c(=O)c(CNc3ccccc3OC)cc2c1	.	-	-	15.8µM	-	-
COc1ccc(S(=O)(=O)NCCSc2nnnn2-c2ccccc2)cc1OC	-	-	.	.	-	.
O=C1C=C(Nc2ccc(O)cc2)C(=O)c2ccccc21	.	-	?	-	-	-
CCCC/C=C/[C@H](c1ccccc1)[C@H](CO)Cc1ccc2ccccc2c1	.	.	-	-	.	-
Cc1ccccc1NC(=O)NCCc1ccc(Cl)cc1	-	-	-	-	-	-

Compound activity from PubChem.
